Laboratory results taken from PubChem BioAssay (EPA / NIEHS).
Results filed as inconclusive are left out. Activity calls are given as the source filed them. The calls were made as follows, unless noted: active = hit-call score of the fitted dose curve at least 0.9, where 1 is the maximum; inactive = score below 0.9.

What was measured:
[1] = read-out: Monokine induced gamma interferon (MIG), CXCL9 (gene 4283); assay: BSK_3C_MIG: BioMAP Diversity Plus: 3C Assay for Monokine induced gamma interferon (MIG) Biomarker Activity (AID 2283021); conditions: primary human endothelial cells (HUVEC); actives raise or lower the signal;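 as to AC50: MIG protein level measured by immunoassay in the treated endothelial cultures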
Procedure, shortened: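 ELISA measurement of MIG in human umbilical vein endothelial cells 24 h after treatment. Cytotoxicity tracked by SRB staining in parallel cultures; gain or loss of signal fitted relative to DMSO.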

[2] = target: human Vitamin D Receptor (VDR), VDR (gene 7421) (UniProt P11473); assay: ATG_VDR_TRANS: Attagene TRANS-FACTORIAL HepG2 Assay for human Vitamin D Receptor (VDR) (AID 2283022; active = hit-call score of the fitted dose curve at least 0.9, where 1 is the maximum)
Sequence of human Vitamin D Receptor (VDR), VDR (gene 7421) (P11473 whole entry, looked up): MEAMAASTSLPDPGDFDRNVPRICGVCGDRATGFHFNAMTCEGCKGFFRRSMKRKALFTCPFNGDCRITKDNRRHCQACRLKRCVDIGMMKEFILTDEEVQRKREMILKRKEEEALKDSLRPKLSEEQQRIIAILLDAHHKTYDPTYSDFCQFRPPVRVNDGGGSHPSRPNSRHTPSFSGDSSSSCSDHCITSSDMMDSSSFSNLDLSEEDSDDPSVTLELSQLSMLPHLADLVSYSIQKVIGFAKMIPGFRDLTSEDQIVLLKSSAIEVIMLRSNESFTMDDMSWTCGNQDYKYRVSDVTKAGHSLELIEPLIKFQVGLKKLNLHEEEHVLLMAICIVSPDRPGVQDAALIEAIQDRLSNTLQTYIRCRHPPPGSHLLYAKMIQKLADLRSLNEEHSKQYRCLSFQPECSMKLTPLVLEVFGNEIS
Procedure, shortened: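 Multiplexed TRANS reporter in HepG2; 24 h treatment; reporter mRNA by RT-PCR plus capillary electrophoresis; upregulation scored relative to DMSO.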

[3] = BSK_3C_SRB: Viability Assessment in the BioMAP Diversity Plus: 3C Assay (AID 2283023); conditions: primary human endothelial cells (HUVEC);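 also: fitted both ways against DMSO so a hit may be signal rise or drop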
Procedure, shortened: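 Overt cytotoxicity is gauged in parallel confluent HUVEC cultures by SRB total-protein staining at the time of biomarker measurement, 24 h after dosing. Gain or loss of signal is fitted versus DMSO.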

[4] = read-out: Matrix Metallopeptidase 1 (MMP1), MMP1 (gene 4312); assay: BSK_BE3C_MMP1: BioMAP Diversity Plus: BE3C Assay for Matrix Metallopeptidase 1 (MMP1) Biomarker Activity (AID 2283024); conditions: primary human bronchial epithelial cells; actives raise or lower the signal
Procedure, shortened: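 ELISA measurement of MMP-1 after 24 h compound exposure of primary human bronchial epithelial cells. Changes in either direction fitted relative to DMSO; parallel SRB staining checked overt cytotoxicity.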

[5] = read-out: Pselectin, SELP (gene 6403); assay: BSK_4H_Pselectin: BioMAP Diversity Plus: 4H Assay for Pselectin Biomarker Activity (AID 2283026); conditions: primary human endothelial cells (HUVEC); actives raise or lower the signal
Procedure, shortened: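 ELISA of surface P-selectin on HUVEC, 24 h after dosing, with parallel SRB staining (0.1% after 10% TCA fixation, 560 nm) for overt cytotoxicity. Activity fitted in both directions relative to DMSO.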

[6] = BSK_4H_SRB: Viability Assessment in the BioMAP Diversity Plus: 4H Assay (AID 2283027); conditions: primary human endothelial cells (HUVEC);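 also: cells exposed to compound for 24 h before staining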;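 as to AC50: curves fitted both ways versus DMSO so AC50 may be loss or gain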
Procedure, shortened: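 HUVEC, 24 h post-dose; 10% TCA fix, 0.1% SRB stain, A560 nm. Total protein = overt cytotoxicity, parallel to biomarker read. Bidirectional fit vs DMSO baseline.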

[7] = BSK_BE3C_SRB: Viability Assessment in the BioMAP Diversity Plus: BE3C Assay (AID 2283028); conditions: primary human bronchial epithelial cells;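 as to AC50: fitted both ways so AC50 may mark signal gain or loss versus DMSO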
Procedure, shortened: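 SRB total-protein staining (0.1%, after TCA fixation) of chemically dosed human bronchial epithelial primary cells at 24 h; DMSO serves as the negative control for bidirectional curve fitting.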

[8] = read-out: Urokinase-type plasminogen activator receptor (uPAR), PLAUR (gene 5329); assay: BSK_4H_uPAR: BioMAP Diversity Plus: 4H Assay for Urokinase-type plasminogen activator receptor (uPAR) Biomarker Activity (AID 2283030); conditions: primary human endothelial cells (HUVEC); actives raise or lower the signal
Procedure, shortened: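 Endpoint derived via bidirectional curve fitting against DMSO baseline; readout was ELISA detection of uPAR on umbilical vein endothelial cells at 24 h post-treatment, with SRB-stained parallel cultures assessing cytotoxicity.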

[9] = read-out: Vascular endothelial growth factor receptor 2 (Homo sapiens) (UniProt P35968); assay: BSK_4H_VEGFRII: BioMAP Diversity Plus: 4H Assay for Vascular endothelial growth factor receptor 2 (VEGFR2) Biomarker Activity (AID 2283031); conditions: primary human endothelial cells (HUVEC); actives raise or lower the signal;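 as to AC50: cell-surface VEGFR2 protein level quantified by ELISA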
Procedure, shortened: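 In this multiplexed HUVEC system, biomarker ELISA was performed after 24 h chemical exposure. Parallel SRB staining (TCA fixation, 560 nm) tracked cytotoxicity; DMSO served as baseline.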

[10] = read-out: Human Leukocyte Antigen - DR isotype (HLADR), HLA-DRA (gene 3122); assay: BSK_BE3C_HLADR: BioMAP Diversity Plus: BE3C Assay for Human Leukocyte Antigen - DR isotype (HLADR) Biomarker Activity (AID 2283032); conditions: primary human bronchial epithelial cells; actives raise or lower the signal
Procedure, shortened: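 Cell-surface HLA-DR ELISA readout at 24 h after dosing in the BE3C primary human lung bronchial epithelial system; gain or loss of signal against DMSO, with parallel sulforhodamine B staining of total protein for overt cytotoxicity.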

[11] = read-out: Vascular cell adhesion molecule 1 (VCAM1), VCAM1 (gene 7412); assay: BSK_4H_VCAM1: BioMAP Diversity Plus: 4H Assay for Vascular cell adhesion molecule 1 (VCAM1) Biomarker Activity (AID 2283033); conditions: primary human endothelial cells (HUVEC); actives raise or lower the signal
Procedure, shortened: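 VCAM-1 ELISA read 24 h after chemical dosing of HUVEC in the BioMAP 4H system, with gain or loss of signal fitted relative to DMSO. Parallel SRB staining (560 nm) checked overt cytotoxicity.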

[12] = read-out: Interferon-gamma inducible Protein 10 (IP10), CXCL10 (gene 3627); assay: BSK_BE3C_IP10: BioMAP Diversity Plus: BE3C Assay for Interferon-gamma inducible Protein 10 (IP10) Biomarker Activity (AID 2283034); conditions: primary human bronchial epithelial cells; actives raise or lower the signal
Procedure, shortened: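 IP-10 quantified by ELISA in human primary bronchial epithelial cell cultures at 24 hours post-dosing. Gain or loss of signal fitted relative to DMSO; parallel SRB staining assessed overt cytotoxicity.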

[13] = read-out: Monokine induced gamma interferon (MIG), CXCL9 (gene 4283); assay: BSK_BE3C_MIG: BioMAP Diversity Plus: BE3C Assay for Monokine induced gamma interferon (MIG) Biomarker Activity (AID 2283035); conditions: primary human bronchial epithelial cells; actives raise or lower the signal
Procedure, shortened: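 Dose cells (human primary bronchial epithelial), incubate 24 h, quantify MIG by ELISA, then fit concentration–response in both directions relative to DMSO control.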

[14] = read-out: Plasminogen activator inhibitor-1 (PAI1), SERPINE1 (gene 5054); assay: BSK_BE3C_PAI1: BioMAP Diversity Plus: BE3C Assay for Plasminogen activator inhibitor-1 (PAI1) Biomarker Activity (AID 2283037); conditions: primary human bronchial epithelial cells; actives raise or lower the signal
Procedure, shortened: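 PAI-1 was measured by ELISA in human primary bronchial epithelial cultures 24 h after chemical dosing, with cytotoxicity checked by SRB total-protein staining in parallel cultures. Activity was fitted in both directions relative to DMSO.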

[15] = read-out: urokinase plasminogen activator (uPA), PLAU (gene 5328); assay: BSK_BE3C_uPA: BioMAP Diversity Plus: BE3C Assay for urokinase plasminogen activator (uPA) Biomarker Activity (AID 2283038); conditions: primary human bronchial epithelial cells; actives raise or lower the signal
Procedure, shortened: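 Using confluent primary human lung bronchial epithelial cultures, we dosed chemicals, waited 24 h, then ran a uPA ELISA, fitting bidirectionally against DMSO.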

[16] = read-out: Urokinase-type plasminogen activator receptor (uPAR), PLAUR (gene 5329); assay: BSK_BE3C_uPAR: BioMAP Diversity Plus: BE3C Assay for Urokinase-type plasminogen activator receptor (uPAR) Biomarker Activity (AID 2283039); conditions: primary human bronchial epithelial cells; actives raise or lower the signal;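 also: cells exposed to compound for one day before measurement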
Procedure, shortened: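 uPAR levels were measured by ELISA after 24 h compound treatment of primary human bronchial epithelial cells, fitted in both directions relative to DMSO. Parallel SRB staining served as the cytotoxicity read-out.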

[17] = read-out: Interleukin-6 (IL6), IL6 (gene 3569); assay: BSK_CASM3C_IL6: BioMAP Diversity Plus: CASM3C Assay for Interleukin-6 (IL6) Biomarker Activity for (AID 2283040); conditions: primary human coronary artery smooth muscle cells; actives raise or lower the signal
[18] = BSK_3C_Vis: BioMAP Diversity Plus: 3C Assay for Morphology Visualization (AID 2283025); conditions: primary human endothelial cells (HUVEC);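 also: fitted both ways so gain or loss versus DMSO counts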;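 as to AC50: light microscopy image of cell morphology used as background control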
Procedure, shortened: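 Light-microscopy visualization of HUVEC cultures at 24 h post-treatment, with DMSO as baseline for bidirectional fitting.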

[19] = read-out: Transforming growth factor beta 1 (TGFb1), TGFB1 (gene 7040); assay: BSK_BE3C_TGFb1: BioMAP Diversity Plus: BE3C Assay for Transforming growth factor beta 1 (TGFb1) Biomarker Activity (AID 2283036;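 also: TGF-b1 protein level measured by ELISA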); conditions: primary human bronchial epithelial cells; actives raise or lower the signal
Procedure, shortened: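 ELISA readout of TGF-b1 from human lung bronchial epithelial primary cells, taken 24 h post-treatment. Gain or loss of signal fitted relative to DMSO baseline, with parallel SRB staining for overt cytotoxicity.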

[20] = read-out: Thrombomodulin, THBD (gene 7056); assay: BSK_3C_Thrombomodulin: BioMAP Diversity Plus: 3C Assay for Thrombomodulin Biomarker Activity (AID 2283029); conditions: primary human endothelial cells (HUVEC); actives raise or lower the signal
Procedure, shortened: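 ELISA measurement of thrombomodulin on HUVEC surface 24 h after chemical dosing; activity fitted in both directions relative to DMSO vehicle.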

Measured: AC50

COc1cc(C=O)ccc1OC(=O)C(C)C
not listed: [18] | [19] | [20]
inactive: all other assays above

BrC1CCC(Br)C(Br)CCC(Br)C(Br)CCC1Br (stereo unspecified)
active: [3] 4.73 µM | [18] 8.03 µM | [5] 2.57 µM | [6] 4.73 µM | [8] 4.6 µM | [9] 2.62 µM | [10] 1.49 µM | [11] 2.95 µM | [12] 1.55 µM
not listed: [4] | [20]
inactive: all other assays above

CNC[C@H](O)c1cccc(O)c1
not listed: [4] | [20]
inactive: all other assays above

CCCCC/C=C/C=C/C=O
active: [1] 36.5 µM | [3] 31.1 µM | [18] 37.4 µM | [5] 27.1 µM | [6] 30.5 µM | [7] 30.3 µM | [8] 35.6 µM | [9] 20 µM | [10] 20 µM | [11] 33.3 µM | [12] 28.4 µM | [13] 34.3 µM | [15] 31.3 µM
inactive: [19] | [14] | [16] | [17]

COC(=O)c1ccc(C)cc1
not listed: [4]
inactive: all other assays above

CCCCC(CC)COCCC#N (stereo unspecified)
not listed: [2] | [20]
inactive: all other assays above

CC(=O)O[C@]1(C(C)=O)CC[C@H]2[C@@H]3C[C@H](C)C4=CC(=O)CC[C@]4(C)[C@H]3CC[C@@]21C
active: [10] 10 µM | [17] 0.0082 µM
not listed: [2] | [4]
inactive: all other assays above

CCCCC(CC)COC(=O)/C=C\C(=O)OCC(CC)CCCC (stereo unspecified)
not listed: [20]
inactive: all other assays above

CC1COc2ccccc2N1C(=O)C(Cl)Cl (stereo unspecified)
active: [3] 7.57 µM | [18] 5.21 µM | [5] 4.69 µM | [6] 2.79 µM | [10] 7.78 µM | [11] 8.19 µM | [12] 12.2 µM | [14] 3.97 µM | [15] 0.016 µM | [17] 8.9 µM
inactive: [1] | [2] | [7] | [8] | [9] | [13] | [19] | [16]

O=C=NC1CCC(CC2CCC(N=C=O)CC2)CC1 (stereo unspecified)
active: [18] 37.5 µM
not listed: [20]
inactive: all other assays above

O=[N+]([O-])c1cc(C(F)(F)F)ccc1Cl
not listed: [2] | [4]
inactive: all other assays above

CCCCCCCCC=O
not listed: [4] | [20]
inactive: all other assays above

CC(CCO)CCCC(C)(C)O (stereo unspecified)
inactive: [2]

CC1=CCC(O)(C(C)C)CC1 (stereo unspecified)
inactive: [2]

CC(C)(COC(=O)c1ccccc1)COC(=O)c1ccccc1
active: [3] 26.8 µM | [18] 38.9 µM | [5] 31.7 µM | [6] 23.2 µM | [9] 28.4 µM | [11] 20 µM
not listed: [2] | [4] | [20]
inactive: all other assays above
